Measured values as given in PubChem BioAssay (NCATS).
Inconclusive results are not listed. Where a call stands in place of a potency, no number is given. The source made the active and inactive calls. Unless noted, the call rests on the fitted dose curve; in most records, active means well fitted curve in the direction sought with a large enough effect; inconclusive means small, poorly fitted or top-dose-only effect, or another doubt; inactive means no such curve, though single readings can be large; an effect the other way counts as inactive or inconclusive.

What was measured:
[1] = target: D(1A) dopamine receptor (Homo sapiens) (UniProt P21728); assay: HTS Assay for Allosteric Agonists of the Human D1 Dopamine Receptor: Primary Screen for Potentiators (AID 488982)
In short: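 Tetracycline-induced HEK293 Trex D1 cells with forced coupling to calcium, loaded with no-wash calcium dye; kinetic fluorescence read 180 s after compound addition for agonism, then a further 180 s after an EC20 dopamine challenge for potentiation.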

[2] = target: D(1A) dopamine receptor (Homo sapiens) (UniProt P21728); assay: HTS Assay for Allosteric Agonists of the Human D1 Dopamine Receptor: Primary Screen for Antagonists (AID 488983);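 further: calcium flux response to an EC80 dopamine challenge measured with no-wash dye; nearly all actives have a fitted effect of over 65% in size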; further: potency means the concentration at half of the fitted maximal effect
In short: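 Calcium-flux read-out in inducible HEK293 T-REx cells expressing D1, dye-loaded 30–90 min at room temperature. Kinetic reads: 180 s after compound (agonist phase), then 180 s after an EC80 dopamine challenge.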

[3] = Validation screen for small molecules that induce genotoxicity in human embryonic kidney (HEK293T) cells expressing luciferase-tagged ELG1 (AID 493106)
In short: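 ELG1-luciferase reporter readout (ONE-Glo, 30 min, room temperature) after 16 hr compound treatment at 37 °C of HEK293T cells at 2,000 per well. Rising luminescence flags genotoxic stress.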

[4] = target: ATPase family AAA domain-containing protein 5 (Homo sapiens) (UniProt Q96QE3); assay: Validation screen for small molecules that inhibit ELG1-dependent DNA repair in human embryonic kidney (HEK293T) cells expressing luciferase-tagged ELG1 (AID 493107); further: nearly all actives have a fitted effect of over 70% in size; further: potency means the concentration at half of the fitted maximal effect
In short: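 Luciferase read-out, ONE-Glo, 30 min at room temperature, follows 16 h co-exposure at 37 C of compound and the DNA-damaging agent 5-fluorouridine. Cells: HEK293T with ELG1-luciferase fusion, 2,000 per well, DMSO as vehicle.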

[5] = target: Thyrotropin-releasing hormone receptor (Homo sapiens) (UniProt P34981); assay: qHTS for Small Molecule Agonists and Allosteric Enhancers of Human TRH Receptor: Validation Screen for Agonists (AID 493127;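 active means calcium activation more than 3 SD above the typical response in the agonist read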;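 further: intracellular calcium rise by fluo-8 fluorescence before TRH EC20 addition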); conditions: TRH receptor agonist cell assay; at 2 µM; stronger effect = higher value
In short: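 Compound-evoked intracellular calcium release in fluo-8-loaded TRHR cells, read kinetically on FDSS (Ex 480/Em 530, 1 s/cycle) after 23 nL pintool transfer. Agonist phase preceded 10 nM TRH EC20 addition.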

[6] = Nrf2 qHTS screen for inhibitors: Validation (AID 493153; active means well fitted inhibition curve with a large enough effect in the main read-out, with a control signal flat, not every such curve was filed as active); conditions: Potency: luciferase luminescence; viability change: measured here: cytotoxicity max response
In short: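 Concentration-response on A549 ARE_Fluc reporter cells exposed 18-24 h at 37 C, 5% CO2. Cytotoxicity read first by CellTiter-Fluor fluorescence (Ex 405/Em 525), then Nrf2 inhibition by BugLite luminescence after 15 min.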

[7] = qHTS for Inhibitors of Cell Surface uPA Generation: Validation Assay (AID 493164);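 further: RAW 264.7 macrophage cells exposed to compound for 18 h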
In short: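 ATP-Lite luminescence read-out: ATP remains high when uPA activity-dependent LF translocation into the cytoplasm is blocked. RAW 264.7 cells, 18 h compound exposure at 37 C; 7-point titration, 2.45 nM to 38.3 uM final.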

[8] = target: Galactokinase (Homo sapiens) (UniProt P51570); assay: qHTS Validation Assay for Inhibitors of Human Galactokinase (GALK) (AID 493189)
In short: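 GALK (5 nM) with 35 uM ATP and 100 uM galactose in HEPES pH8.0, MgCl2, NaCl, DTT, BSA; 1 h at room temperature. Residual ATP read by Kinase-Glo Plus luminescence after 10 min.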

[9] = Validation screen for small molecules that induce DNA re-replication in SW480 colon adenocarcinoma cells (AID 504364)
In short: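 Image-based DNA content read-out: Hoechst stain 40 min, total nuclear fluorescence intensity (ex 405 nm, em 500-530 nm) after 48 h compound exposure of 250 SW480 cells/well at 37 C, 5% CO2, versus DMSO vehicle.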

[10] = target: Peptidyl-prolyl cis-trans isomerase NIMA-interacting 1 (Homo sapiens) (UniProt Q13526); assay: qHTS Validation Assay to Find Inhibitors of Pin1 (AID 504536; active means well fitted inhibition curve with a large enough effect in the polarisation, with a control signal flat, not every such curve was filed as active; the % refers to the polarisation)
In short: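 Fluorescence polarization competition: compounds (titration) displace HiFluor-488-labeled Pin1-1b peptide from Pin1 (0.3 uM final) in pH 7.5 HEPES buffer with DTT, 10 min at room temperature; %Activity normalized to no-enzyme wells, curves fitted.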

[11] = target: phosphoglycerate mutase (Leishmania major) (UniProt Q4Q090); assay: qHTS Validation Assay to Find Inhibitors of Phosphoglycerate Mutase (AID 504548); further: series mostly up to about 58 µM
In short: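 Luminescent end-point read-out via Kinase-GloPlus after a 10-minute development. Reaction: 1.25nM Leishmania major PGAM with substrate and compound, 45 minutes at room temperature in TEA buffer (pH 7.6) with MgCl2 and Tween-20.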

[12] = target: Ubiquitin carboxyl-terminal hydrolase 1 (Homo sapiens) (UniProt O94782); assay: Inhibitors of USP1/UAF1: Pilot qHTS (AID 504865); further: nearly all actives have a fitted effect of over 35% in size; further: potency means the concentration at half of the fitted maximal effect
In short: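 USP1/UAF1 complex (1nM) preincubated with compound 15 min at room temperature, then Ub-Rho substrate (150nM final) added. Fluorescence read kinetically at 480/540 nm, 6 reads every 60 seconds. Buffer: 50mM HEPES pH 7.8, 0.5mM EDTA, 0.1 mg/ml BSA, 1mM TCEP, 0.01% Tween-20.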

[13] = qHTS for Inhibitors of ATXN expression: Validation (AID 588378); further: nearly all actives have a fitted effect of over 75% in size; further: potency means the concentration at half of the fitted maximal effect
In short: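 Luminescence from an ATXN2-FFLuc reporter in HEK293 cells served as read-out after 24 h compound treatment at 37 degrees C; CellTiter-Fluor fluorescence was recorded first to assess viability.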

[14] = target: Phosphoglycerate kinase, glycosomal (Trypanosoma brucei brucei) (UniProt P07378); assay: qHTS Validation Assay to Find Inhibitors of Phosphoglycerate Kinase (AID 504547)
In short: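 Compounds are pinned into the substrate/PGK mixture, and GAPDH (100nM final) is added to start the reaction by producing 1,3-BPG. After 60 minutes at room temperature, Kinase-Glo Plus is added and luminescence is measured 10 minutes later.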

[15] = qHTS for Inhibitors of ATXN expression: Validation of Cytotoxic Assay (AID 588349); further: potency means the concentration at half of the fitted maximal effect
In short: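 Cytotoxicity counter-screen: ATP-based luminescent viability (CellTiter Glo) after 72 hr exposure of HEK293 cells to a compound titration at 37 degrees C.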

[16] = target: DNA dC->dU-editing enzyme APOBEC-3G (Homo sapiens) (UniProt Q9HC16); assay: qHTS for inhibitors of Vif-A3G interactions: Validation (AID 588379)
In short: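 Yellow fluorescence (Ex 488, Em 500-530) of Vif-coexpressing HeLa A3G-eYFP cells, scanned by Acumen cytometer, reports blocked A3G degradation. Cells plated at 700/well overnight at 37 deg C before compound addition, then a further overnight compound incubation at 37 deg C.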

[17] = target: ATP-dependent 6-phosphofructokinase (Trypanosoma brucei brucei) (UniProt O15648); assay: qHTS Assay to Find Inhibitors of T. brucei phosphofructokinase: hit validation (AID 492961);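 further: luminescence reports ADP formed as PFK phosphorylates fructose-6-phosphate with ATP; series mostly up to about 51 µM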
In short: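 Compounds titrated; %activity normalized to 0x and 1x enzyme controls, curve-fitted. Readout: ADP-Glo luminescence after 45 min room-temperature reaction of 1.25 nM PFK, 0.1 mM ATP, 0.5 mM F6P, pH 8.0.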

Sequence of Peptidyl-prolyl cis-trans isomerase NIMA-interacting 1 (Homo sapiens) (Q13526 whole entry, looked up): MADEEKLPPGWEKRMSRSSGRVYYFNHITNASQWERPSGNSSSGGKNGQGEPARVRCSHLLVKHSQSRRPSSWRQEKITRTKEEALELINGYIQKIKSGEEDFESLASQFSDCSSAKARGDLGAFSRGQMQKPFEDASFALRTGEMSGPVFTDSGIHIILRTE
Sequence of ATP-dependent 6-phosphofructokinase (Trypanosoma brucei brucei) (O15648 whole entry, looked up): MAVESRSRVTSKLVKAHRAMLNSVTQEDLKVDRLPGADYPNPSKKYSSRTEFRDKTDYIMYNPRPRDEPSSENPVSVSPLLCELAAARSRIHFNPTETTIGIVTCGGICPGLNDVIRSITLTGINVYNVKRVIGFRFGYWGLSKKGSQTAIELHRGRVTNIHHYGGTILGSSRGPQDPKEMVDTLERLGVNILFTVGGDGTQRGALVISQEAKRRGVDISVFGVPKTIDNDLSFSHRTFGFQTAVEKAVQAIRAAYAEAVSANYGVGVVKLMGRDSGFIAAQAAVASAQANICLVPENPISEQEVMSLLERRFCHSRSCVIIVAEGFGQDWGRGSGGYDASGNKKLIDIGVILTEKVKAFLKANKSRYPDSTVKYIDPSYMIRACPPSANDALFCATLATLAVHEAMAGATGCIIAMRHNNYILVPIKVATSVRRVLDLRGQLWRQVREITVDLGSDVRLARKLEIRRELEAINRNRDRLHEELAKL
Sequence of D(1A) dopamine receptor (Homo sapiens) (P21728 whole entry, looked up): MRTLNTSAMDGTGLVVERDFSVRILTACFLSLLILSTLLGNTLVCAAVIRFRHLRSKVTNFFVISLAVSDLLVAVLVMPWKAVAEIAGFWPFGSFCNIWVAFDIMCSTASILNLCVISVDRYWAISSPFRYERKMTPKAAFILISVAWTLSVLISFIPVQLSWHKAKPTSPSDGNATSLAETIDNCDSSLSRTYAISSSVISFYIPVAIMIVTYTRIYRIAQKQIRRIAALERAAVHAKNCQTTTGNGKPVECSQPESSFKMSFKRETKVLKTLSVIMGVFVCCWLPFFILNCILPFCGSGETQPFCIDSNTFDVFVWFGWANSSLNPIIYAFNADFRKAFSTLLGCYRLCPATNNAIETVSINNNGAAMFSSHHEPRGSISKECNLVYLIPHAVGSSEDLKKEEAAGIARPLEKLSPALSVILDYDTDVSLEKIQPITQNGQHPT
Sequence of ATPase family AAA domain-containing protein 5 (Homo sapiens) (Q96QE3 whole entry, looked up, the tested form may be a part): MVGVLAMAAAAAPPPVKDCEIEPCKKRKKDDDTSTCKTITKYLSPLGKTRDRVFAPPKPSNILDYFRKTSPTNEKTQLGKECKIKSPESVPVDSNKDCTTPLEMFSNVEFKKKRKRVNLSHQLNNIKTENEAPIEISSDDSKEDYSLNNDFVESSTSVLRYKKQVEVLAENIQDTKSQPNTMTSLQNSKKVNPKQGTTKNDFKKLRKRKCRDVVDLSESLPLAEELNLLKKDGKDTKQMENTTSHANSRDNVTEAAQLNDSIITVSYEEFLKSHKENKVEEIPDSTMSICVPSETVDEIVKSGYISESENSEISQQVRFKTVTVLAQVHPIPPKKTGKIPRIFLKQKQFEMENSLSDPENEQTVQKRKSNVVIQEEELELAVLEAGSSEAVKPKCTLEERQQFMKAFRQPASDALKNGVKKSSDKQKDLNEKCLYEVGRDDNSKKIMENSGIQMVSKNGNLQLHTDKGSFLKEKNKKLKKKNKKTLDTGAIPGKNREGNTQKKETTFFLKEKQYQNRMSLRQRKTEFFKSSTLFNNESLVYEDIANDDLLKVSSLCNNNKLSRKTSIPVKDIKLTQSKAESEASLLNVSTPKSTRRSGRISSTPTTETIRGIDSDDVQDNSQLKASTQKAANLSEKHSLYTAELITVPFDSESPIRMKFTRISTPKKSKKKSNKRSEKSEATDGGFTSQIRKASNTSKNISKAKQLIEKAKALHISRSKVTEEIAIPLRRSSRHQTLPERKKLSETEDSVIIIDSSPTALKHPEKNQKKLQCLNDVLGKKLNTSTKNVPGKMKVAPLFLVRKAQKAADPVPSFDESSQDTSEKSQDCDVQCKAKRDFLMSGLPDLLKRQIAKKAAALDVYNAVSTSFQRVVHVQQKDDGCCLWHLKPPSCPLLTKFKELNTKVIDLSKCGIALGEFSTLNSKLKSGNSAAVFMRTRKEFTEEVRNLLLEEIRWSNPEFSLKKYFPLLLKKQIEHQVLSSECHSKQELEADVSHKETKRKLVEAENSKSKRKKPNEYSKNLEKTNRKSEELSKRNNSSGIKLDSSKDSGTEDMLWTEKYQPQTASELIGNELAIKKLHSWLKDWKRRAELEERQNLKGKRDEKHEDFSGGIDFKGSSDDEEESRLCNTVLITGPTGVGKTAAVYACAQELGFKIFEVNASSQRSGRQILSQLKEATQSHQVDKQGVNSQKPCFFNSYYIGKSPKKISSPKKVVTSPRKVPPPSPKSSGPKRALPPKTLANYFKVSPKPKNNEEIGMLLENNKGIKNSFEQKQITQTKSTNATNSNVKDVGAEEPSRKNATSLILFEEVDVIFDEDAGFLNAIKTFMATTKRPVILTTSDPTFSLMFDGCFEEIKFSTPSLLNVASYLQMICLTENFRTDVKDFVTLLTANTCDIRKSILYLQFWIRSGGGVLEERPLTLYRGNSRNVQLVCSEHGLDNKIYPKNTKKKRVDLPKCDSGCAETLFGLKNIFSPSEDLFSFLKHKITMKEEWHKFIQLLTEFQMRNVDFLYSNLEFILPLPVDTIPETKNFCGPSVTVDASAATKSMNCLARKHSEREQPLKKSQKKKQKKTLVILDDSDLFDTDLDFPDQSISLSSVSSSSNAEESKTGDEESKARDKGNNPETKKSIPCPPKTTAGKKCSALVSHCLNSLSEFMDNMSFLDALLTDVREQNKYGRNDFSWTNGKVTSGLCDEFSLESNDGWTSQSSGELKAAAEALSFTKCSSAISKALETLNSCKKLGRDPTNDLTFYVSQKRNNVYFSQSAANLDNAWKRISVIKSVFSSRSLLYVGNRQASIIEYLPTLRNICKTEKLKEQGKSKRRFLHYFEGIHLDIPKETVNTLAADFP
Sequence of Phosphoglycerate kinase, glycosomal (Trypanosoma brucei brucei) (P07378 whole entry, looked up): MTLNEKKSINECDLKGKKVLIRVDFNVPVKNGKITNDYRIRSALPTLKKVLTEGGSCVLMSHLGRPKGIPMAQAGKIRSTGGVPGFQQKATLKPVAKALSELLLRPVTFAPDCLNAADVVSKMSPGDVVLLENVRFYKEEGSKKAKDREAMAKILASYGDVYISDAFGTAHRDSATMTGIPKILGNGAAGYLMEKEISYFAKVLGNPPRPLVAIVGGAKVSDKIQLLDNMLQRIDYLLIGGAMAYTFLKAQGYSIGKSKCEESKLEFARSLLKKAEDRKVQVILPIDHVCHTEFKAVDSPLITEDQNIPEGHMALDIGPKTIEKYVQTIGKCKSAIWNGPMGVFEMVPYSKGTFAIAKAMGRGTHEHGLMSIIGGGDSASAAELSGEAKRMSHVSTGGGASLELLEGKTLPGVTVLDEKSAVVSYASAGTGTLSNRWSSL
Sequence of Thyrotropin-releasing hormone receptor (Homo sapiens) (P34981 whole entry, looked up): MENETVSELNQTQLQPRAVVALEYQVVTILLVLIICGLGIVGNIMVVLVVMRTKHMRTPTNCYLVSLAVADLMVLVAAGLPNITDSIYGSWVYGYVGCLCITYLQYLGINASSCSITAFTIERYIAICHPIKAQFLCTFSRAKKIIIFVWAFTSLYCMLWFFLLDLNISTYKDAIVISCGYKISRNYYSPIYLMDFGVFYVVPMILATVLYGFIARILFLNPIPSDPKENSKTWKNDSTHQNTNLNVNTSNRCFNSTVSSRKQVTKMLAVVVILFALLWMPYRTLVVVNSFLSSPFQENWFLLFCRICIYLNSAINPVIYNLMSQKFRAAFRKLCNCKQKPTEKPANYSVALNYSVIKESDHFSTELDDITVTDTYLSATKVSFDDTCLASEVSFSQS
Sequence of phosphoglycerate mutase (Leishmania major) (Q4Q090 1-553): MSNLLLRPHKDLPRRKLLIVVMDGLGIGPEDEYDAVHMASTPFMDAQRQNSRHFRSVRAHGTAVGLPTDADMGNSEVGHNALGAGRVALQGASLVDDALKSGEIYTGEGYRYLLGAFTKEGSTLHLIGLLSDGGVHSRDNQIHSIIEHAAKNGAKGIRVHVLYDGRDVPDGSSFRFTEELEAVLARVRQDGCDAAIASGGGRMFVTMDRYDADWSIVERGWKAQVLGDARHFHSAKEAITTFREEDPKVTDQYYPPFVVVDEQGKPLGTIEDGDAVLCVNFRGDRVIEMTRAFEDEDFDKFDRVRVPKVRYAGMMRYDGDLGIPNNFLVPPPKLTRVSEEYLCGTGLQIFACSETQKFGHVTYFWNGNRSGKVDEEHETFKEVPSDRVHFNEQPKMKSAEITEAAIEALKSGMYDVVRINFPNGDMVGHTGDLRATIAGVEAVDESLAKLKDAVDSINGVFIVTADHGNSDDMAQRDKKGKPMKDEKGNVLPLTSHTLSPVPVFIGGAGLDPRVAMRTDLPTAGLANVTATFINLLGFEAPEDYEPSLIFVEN
Sequence of Galactokinase (Homo sapiens) (P51570 whole entry, looked up): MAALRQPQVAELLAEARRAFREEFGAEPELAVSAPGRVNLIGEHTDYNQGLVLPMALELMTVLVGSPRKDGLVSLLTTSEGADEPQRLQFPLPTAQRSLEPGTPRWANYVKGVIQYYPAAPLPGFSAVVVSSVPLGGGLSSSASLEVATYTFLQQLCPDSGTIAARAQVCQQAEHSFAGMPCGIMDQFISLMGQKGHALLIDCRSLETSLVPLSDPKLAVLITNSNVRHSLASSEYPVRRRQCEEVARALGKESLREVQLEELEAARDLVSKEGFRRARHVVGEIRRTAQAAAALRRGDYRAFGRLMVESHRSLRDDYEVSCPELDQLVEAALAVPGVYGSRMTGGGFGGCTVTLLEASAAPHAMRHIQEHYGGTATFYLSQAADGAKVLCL

SMILES | Potency [1] | Potency [2] | Potency [3] | Potency [4] | activation [5] | Potency [6] | viability change [6] [%] | outcome [7] | outcome [8] | outcome [9] | outcome [10] | outcome [11] | Potency [12] | Potency [13] | outcome [14] | Potency [15] | outcome [16] | outcome [17]
O=C(O)CN(CCN(CC(=O)O)CC(=O)O)CCN(CC(=O)O)CC(=O)O | inactive | inactive | inactive | inactive | 1.81% (inactive) | inactive | -0.829 | inactive | inactive | inactive | inactive | inactive | inactive | inactive |  |  |  | 
CN/C(=C\[N+](=O)[O-])NCCSCc1ccc(CN(C)C)o1 | inactive | inactive |  | inactive | 0.938% (inactive) | inactive | 4.46 | inactive | inactive | inactive | inactive |  | inactive | inactive | inactive | inactive | inactive | 
Cc1nc2ccccn2c(=O)c1CCN1CCC(C(=O)c2ccc(F)cc2)CC1 | inactive | 4.47 µM (active) | inactive |  | 1.44% (inactive) | inactive | -13.1 | inactive | inactive | inactive | inactive | inactive | inactive | inactive | inactive | inactive |  | 
OCCN1CCN(CC/C=C2/c3ccccc3Sc3ccc(C(F)(F)F)cc32)CC1 | inactive |  | inactive |  | 1.19% (inactive) | inactive | -4.74 | inactive | inactive | inactive | inactive | inactive | 56.2 µM (active) | 17.8 µM (active) |  | 28.2 µM (active) |  | inactive
CCc1cccc(N(C)C(N)=Nc2cccc3ccccc23)c1 | inactive |  |  |  |  | inactive | -0.401 |  | inactive |  | inactive |  | inactive |  | inactive |  |  | inactive
CC(C)[N+](C)(CCOC(=O)C1c2ccccc2Oc2ccccc21)C(C)C | inactive |  |  |  | 0.875% (inactive) | inactive | -4.32 | inactive | inactive | inactive | inactive | inactive | inactive | inactive | inactive | inactive |  | inactive
COCC(=O)O[C@]1(CCN(C)CCCc2nc3ccccc3[nH]2)CCc2cc(F)ccc2[C@@H]1C(C)C | inactive |  | inactive | 18.3 µM (active) | 7.31% (inactive) |  |  |  | inactive | inactive | inactive | inactive | inactive | 15.8 µM (active) | inactive |  |  | inactive
CCN(CC)CCNC(=O)c1ccc(NC(C)=O)cc1 | inactive |  | inactive | inactive | 0.312% (inactive) | inactive | 16.6 | inactive | inactive | inactive | inactive | inactive | inactive | inactive | inactive |  |  | inactive
